Consider 35 targets from the supplement of paper PMC10849652.

The full data set covers some 7,900 targets. This sample favours those with a hit. About 0.6% of all pairs of compound and target were hits. Values without a mark were called inactive.

Sequence of UniProt Q9Y5Y5 (Q9Y5Y5 whole entry, looked up): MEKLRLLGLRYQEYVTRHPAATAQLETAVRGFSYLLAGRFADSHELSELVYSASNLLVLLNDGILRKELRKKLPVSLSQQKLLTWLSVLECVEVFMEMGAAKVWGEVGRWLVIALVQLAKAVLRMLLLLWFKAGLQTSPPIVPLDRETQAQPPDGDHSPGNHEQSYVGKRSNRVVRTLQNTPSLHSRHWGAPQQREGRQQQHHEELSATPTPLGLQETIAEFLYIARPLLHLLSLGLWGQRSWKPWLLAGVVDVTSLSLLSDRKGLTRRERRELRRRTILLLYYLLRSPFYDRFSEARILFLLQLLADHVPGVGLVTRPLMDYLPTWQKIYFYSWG
Sequence of UniProt P28070 (P28070 whole entry, looked up): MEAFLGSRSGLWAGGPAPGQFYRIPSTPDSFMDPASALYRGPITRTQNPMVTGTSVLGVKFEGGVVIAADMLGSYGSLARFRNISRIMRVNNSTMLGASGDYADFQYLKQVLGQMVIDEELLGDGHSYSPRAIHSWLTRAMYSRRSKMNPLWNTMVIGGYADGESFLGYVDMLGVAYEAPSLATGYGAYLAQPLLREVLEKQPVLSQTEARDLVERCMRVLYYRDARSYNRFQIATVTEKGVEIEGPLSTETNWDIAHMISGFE
Sequence of UniProt Q9H5K3 (Q9H5K3 whole entry, looked up): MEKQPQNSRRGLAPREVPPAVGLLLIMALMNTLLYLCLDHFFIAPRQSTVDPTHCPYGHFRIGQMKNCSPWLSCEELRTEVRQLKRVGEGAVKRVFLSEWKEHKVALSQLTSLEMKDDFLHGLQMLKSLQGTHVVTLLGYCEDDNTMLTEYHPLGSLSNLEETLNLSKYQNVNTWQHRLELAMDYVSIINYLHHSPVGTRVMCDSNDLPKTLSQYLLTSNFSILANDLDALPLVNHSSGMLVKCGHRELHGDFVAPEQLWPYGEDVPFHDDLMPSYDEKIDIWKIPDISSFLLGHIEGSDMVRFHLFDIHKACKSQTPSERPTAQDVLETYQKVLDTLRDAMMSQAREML
Sequence of UniProt O15530 (O15530 whole entry, looked up): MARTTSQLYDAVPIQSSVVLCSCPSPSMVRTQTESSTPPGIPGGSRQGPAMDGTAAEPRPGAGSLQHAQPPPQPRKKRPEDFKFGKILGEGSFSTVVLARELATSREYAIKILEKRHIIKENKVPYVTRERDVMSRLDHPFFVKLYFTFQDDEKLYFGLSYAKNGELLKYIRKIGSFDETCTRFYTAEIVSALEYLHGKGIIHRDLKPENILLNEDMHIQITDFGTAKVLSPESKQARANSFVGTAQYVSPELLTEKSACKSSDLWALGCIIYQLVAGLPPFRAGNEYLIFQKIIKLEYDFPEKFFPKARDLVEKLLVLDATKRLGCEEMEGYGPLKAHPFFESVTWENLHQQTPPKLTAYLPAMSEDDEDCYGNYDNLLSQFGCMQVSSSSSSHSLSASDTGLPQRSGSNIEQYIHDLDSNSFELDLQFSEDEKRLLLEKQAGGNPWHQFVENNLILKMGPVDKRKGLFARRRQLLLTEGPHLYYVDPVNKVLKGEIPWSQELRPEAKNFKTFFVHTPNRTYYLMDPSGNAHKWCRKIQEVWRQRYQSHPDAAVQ
Sequence of UniProt Q86TB9 (Q86TB9 whole entry, looked up): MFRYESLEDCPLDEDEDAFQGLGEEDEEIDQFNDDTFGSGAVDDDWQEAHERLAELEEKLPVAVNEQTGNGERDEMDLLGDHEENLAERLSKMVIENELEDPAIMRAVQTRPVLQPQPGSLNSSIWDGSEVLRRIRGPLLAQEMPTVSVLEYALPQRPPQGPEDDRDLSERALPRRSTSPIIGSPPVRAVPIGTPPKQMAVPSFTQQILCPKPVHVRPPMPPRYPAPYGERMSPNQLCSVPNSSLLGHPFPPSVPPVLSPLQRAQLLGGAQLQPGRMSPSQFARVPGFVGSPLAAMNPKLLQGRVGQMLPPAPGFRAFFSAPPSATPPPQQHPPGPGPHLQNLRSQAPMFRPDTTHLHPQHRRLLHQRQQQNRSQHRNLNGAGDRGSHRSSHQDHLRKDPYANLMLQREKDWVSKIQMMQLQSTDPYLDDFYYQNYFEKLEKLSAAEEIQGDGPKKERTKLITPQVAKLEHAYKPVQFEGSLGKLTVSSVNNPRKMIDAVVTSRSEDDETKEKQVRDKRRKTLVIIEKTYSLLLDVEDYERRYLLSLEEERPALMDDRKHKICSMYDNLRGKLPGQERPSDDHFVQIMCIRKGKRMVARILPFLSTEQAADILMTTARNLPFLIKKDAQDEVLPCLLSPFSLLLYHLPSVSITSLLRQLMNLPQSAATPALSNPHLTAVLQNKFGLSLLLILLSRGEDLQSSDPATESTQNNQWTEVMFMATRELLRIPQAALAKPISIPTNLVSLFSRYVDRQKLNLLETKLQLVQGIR
Sequence of UniProt Q2TAL8 (Q2TAL8 whole entry, looked up): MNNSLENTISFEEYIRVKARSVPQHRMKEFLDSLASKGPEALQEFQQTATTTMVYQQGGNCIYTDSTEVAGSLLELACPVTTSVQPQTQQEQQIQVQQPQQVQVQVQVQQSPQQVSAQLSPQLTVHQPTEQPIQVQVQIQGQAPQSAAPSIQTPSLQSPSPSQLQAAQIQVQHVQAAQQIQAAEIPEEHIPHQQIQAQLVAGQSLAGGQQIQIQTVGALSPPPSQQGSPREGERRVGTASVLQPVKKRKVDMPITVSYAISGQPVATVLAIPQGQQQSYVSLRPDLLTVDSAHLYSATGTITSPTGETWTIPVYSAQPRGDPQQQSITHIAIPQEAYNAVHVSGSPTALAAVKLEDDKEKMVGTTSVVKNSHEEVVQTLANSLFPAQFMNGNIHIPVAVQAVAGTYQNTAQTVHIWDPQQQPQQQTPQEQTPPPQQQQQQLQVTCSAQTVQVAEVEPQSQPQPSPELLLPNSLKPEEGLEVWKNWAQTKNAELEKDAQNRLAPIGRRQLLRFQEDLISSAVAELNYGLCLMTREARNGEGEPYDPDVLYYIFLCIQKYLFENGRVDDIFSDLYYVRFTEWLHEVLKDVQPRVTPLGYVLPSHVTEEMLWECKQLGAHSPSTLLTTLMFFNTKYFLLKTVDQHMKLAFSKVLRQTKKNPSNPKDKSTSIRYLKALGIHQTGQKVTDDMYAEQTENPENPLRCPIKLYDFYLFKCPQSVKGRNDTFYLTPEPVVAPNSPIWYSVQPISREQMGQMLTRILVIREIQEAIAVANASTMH
Sequence of UniProt Q7Z3K3 (Q7Z3K3 whole entry, looked up): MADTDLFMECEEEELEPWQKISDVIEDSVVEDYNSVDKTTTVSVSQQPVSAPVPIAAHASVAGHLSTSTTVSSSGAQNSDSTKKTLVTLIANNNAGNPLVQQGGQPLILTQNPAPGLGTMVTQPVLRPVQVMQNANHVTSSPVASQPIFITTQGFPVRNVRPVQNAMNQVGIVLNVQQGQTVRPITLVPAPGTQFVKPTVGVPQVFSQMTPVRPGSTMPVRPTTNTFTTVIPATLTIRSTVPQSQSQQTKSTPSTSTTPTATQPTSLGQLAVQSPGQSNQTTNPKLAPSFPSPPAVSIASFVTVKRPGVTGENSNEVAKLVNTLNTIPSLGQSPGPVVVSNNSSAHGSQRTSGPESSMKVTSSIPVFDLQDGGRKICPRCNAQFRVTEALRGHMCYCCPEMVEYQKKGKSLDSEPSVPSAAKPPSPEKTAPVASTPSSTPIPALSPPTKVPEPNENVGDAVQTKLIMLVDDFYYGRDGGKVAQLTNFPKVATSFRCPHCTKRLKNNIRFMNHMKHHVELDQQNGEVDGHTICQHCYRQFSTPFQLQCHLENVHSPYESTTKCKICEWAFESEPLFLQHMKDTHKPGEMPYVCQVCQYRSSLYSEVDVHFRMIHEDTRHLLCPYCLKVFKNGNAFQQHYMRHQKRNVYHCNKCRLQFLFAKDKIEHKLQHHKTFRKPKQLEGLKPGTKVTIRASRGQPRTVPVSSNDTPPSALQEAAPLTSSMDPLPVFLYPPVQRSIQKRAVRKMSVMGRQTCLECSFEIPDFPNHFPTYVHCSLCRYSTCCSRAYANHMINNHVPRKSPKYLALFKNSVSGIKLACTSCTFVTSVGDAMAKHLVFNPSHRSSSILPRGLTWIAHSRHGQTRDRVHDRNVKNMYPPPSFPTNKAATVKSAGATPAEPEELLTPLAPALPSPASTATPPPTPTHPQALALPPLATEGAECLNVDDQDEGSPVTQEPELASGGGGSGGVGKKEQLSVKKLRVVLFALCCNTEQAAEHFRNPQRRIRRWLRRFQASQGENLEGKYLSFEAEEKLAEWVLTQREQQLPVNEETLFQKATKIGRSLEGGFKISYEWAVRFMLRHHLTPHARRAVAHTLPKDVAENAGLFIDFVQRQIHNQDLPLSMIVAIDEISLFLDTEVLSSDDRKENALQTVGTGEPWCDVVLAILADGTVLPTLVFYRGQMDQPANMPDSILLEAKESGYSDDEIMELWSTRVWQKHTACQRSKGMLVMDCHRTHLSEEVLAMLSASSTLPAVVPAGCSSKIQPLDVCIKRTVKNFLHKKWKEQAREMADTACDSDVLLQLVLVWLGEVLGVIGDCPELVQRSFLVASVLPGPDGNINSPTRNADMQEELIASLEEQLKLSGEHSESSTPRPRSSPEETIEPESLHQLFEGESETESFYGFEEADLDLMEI
Sequence of UniProt Q9NR22 (Q9NR22 whole entry, looked up): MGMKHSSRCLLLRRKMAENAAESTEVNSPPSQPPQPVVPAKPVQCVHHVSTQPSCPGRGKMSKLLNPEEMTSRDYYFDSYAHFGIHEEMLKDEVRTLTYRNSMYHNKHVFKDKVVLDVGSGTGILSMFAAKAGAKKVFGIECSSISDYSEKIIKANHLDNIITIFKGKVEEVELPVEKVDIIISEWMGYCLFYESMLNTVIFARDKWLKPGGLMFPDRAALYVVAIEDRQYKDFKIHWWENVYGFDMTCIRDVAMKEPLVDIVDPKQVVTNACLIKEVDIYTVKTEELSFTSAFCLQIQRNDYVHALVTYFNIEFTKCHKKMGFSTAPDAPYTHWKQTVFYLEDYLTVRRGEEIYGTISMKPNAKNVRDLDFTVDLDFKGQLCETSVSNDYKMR
Sequence of UniProt Q12974 (Q12974 whole entry, looked up): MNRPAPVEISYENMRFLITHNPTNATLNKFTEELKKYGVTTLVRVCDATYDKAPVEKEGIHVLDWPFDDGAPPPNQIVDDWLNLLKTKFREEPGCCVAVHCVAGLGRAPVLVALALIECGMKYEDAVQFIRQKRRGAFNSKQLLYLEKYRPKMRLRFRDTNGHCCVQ

Compound in the first assay: CN1CCN(c2nc(C3=C(c4c[nH]c5ccccc45)C(=O)NC3=O)c3ccccc3n2)CC1 [sotrastaurin]
In words: log2 fold change, soluble protein after heating vs DMSO (PISA); higher = thermal stabilisation; K562 cells, 10 uM, 30 min; active = over 0.2 and 3.5 SD of the protein, either way, in both replicates (recomputed). The essentials:
(§1)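 Thermal stability values are relative to control samples and come from duplicates. They are expressed as log2 fold changes. For measurement, K562 cells (2×10^6 cells/mL) received 10 μM compound for 30 min, and aliquots were heated for 3 min over 48°C-58°C, pooled, and extracted at 4°C in PBS with 0.5% NP-40. Soluble protein, the supernatant after 21,000xg for 90 min, was quantified by TMTpro 16plex LC-MS/MS with equalised channel sums.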
In the case of PKM isoform 2 (UniProt P14618), the log2 fold change is -0.133.
For PDIK1L (UniProt Q8N165), the log2 fold change was 0.019.
Consider POLR2C (UniProt P19387), for which the log2 fold change is -0.015.
POLB (UniProt P06746): the log2 fold change is -0.16.
The same measure, in the same setting: under PPP2R5A (UniProt Q15172) stands -0.043; under POMK (UniProt Q9H5K3), 0.007.
Still for that read-out and setting: in the case of PRKAG1 isoform 3 (UniProt P54619) it was 0.04.
On to PSMB9 (UniProt P28065), for which the log2 fold change was 0.074.
Still for that read-out and setting: under PTGFRN (UniProt Q9P2B2) stands 0.082; under PGK2 (UniProt P07205), 0.154.
Still for that read-out and setting: under PTP4A2 (UniProt Q12974) stands 0.107; under PNN (UniProt Q9H307), -0.044; under PLIN2 (UniProt Q99541), -0.243.
Turning to PNPLA4 (UniProt P41247), the log2 fold change is -0.091.
On the same count and under the same terms, in the case of POGZ (UniProt Q7Z3K3) it was -0.186; in that of PRMT3 (UniProt O60678), -0.046.
Same read-out and setting: in the case of PEX16 isoform 2 (UniProt Q9Y5Y5) it was -0.02; in that of PIK3CD (UniProt O00329), -0.106.
Still for that read-out and setting: in the case of PPP1R12C (UniProt Q9BZL4) it was -0.157; in that of POLR2M (UniProt Q6EEV4), -0.015; in that of PSMB4 (UniProt P28070), 0.026.
With PDPK1 (UniProt O15530), the log2 fold change was 0.034.
On the same count and under the same terms, under PHKA1 (UniProt P46020) stands 0.058; under PRMT8 (UniProt Q9NR22), -0.046; under PRKAR2A (UniProt P13861), -0.121.
For the target PHC3 isoform 7 (UniProt Q8NDX5), the log2 fold change was -0.071.
In the case of PATL1 (UniProt Q86TB9), the log2 fold change is -0.16.
As to PARP1 (UniProt P09874), the log2 fold change was -0.104.
The same measure, in the same setting: in the case of QRICH1 (UniProt Q2TAL8) it was -0.076.
The same measure, in the same setting: under PEA15 isoform 2 (UniProt Q15121) stands -0.02.

Compound in another assay: CN1CC[C@H](c2c(O)cc(O)c3c(=O)cc(-c4ccccc4Cl)oc23)[C@H](O)C1 [alvocidib]
The description is as above. In a few lines:
as §1
In the case of PDIK1L (UniProt Q8N165), the log2 fold change is -0.087.
Same read-out and setting: in the case of POLR2C (UniProt P19387) it was 0.204; in that of PSD3 (UniProt Q9NYI0), -0.054; in that of POLB (UniProt P06746), 0.195.
Take PPP2R5A (UniProt Q15172): the log2 fold change was -0.089.
As for POMK (UniProt Q9H5K3), the log2 fold change is -0.083.
In the case of PRKAG1 isoform 3 (UniProt P54619), the log2 fold change is -0.062.
As for PSMB9 (UniProt P28065), the log2 fold change was 0.071.
Regarding PTGFRN (UniProt Q9P2B2), the log2 fold change was -0.029.
On the same count and under the same terms, in the case of PGK2 (UniProt P07205) it was 0.017.
In the case of PIGH (UniProt Q14442), the log2 fold change is 0.022.
With PTP4A2 (UniProt Q12974), the log2 fold change is -0.332 (active).
The same measure, in the same setting: under PNN (UniProt Q9H307) stands -0.12.
The same measure, in the same setting: in the case of PLIN2 (UniProt Q99541) it was 0.01.
Same read-out and setting: in the case of PNPLA4 (UniProt P41247) it was -0.02; in that of POGZ (UniProt Q7Z3K3), -0.065; in that of PRMT3 (UniProt O60678), 0.
PEX16 isoform 2 (UniProt Q9Y5Y5): the log2 fold change was -0.141.
For the target PIK3CD (UniProt O00329), the log2 fold change was 0.055.
On the same count and under the same terms, in the case of POLR2M (UniProt Q6EEV4) it was -0.178; in that of PSMB4 (UniProt P28070), 0.078.
With PDPK1 (UniProt O15530), the log2 fold change was -0.075.
The same measure, in the same setting: in the case of PHKA1 (UniProt P46020) it was -0.073; in that of POLR2E (UniProt P19388), 0.212; in that of PRMT8 (UniProt Q9NR22), -0.029.
Turning to PRKAR2A (UniProt P13861), the log2 fold change was -0.023.
Still for that read-out and setting: under PHC3 isoform 7 (UniProt Q8NDX5) stands -0.057.
As for PATL1 (UniProt Q86TB9), the log2 fold change was -0.127.
The same measure, in the same setting: in the case of PARP1 (UniProt P09874) it was -0.004; in that of PHLDB1 isoform 2 (UniProt Q86UU1), -0.353; in that of QRICH1 (UniProt Q2TAL8), -0.127.
PEA15 isoform 2 (UniProt Q15121): the log2 fold change was -0.061.

Compound in another assay: CN1CCc2c(c3ccccc3n2Cc2ccc(C(=O)NO)cc2)C1 [Tubastatin A]
Described as above. In a few lines:
as §1
As to PKM isoform 2 (UniProt P14618), the log2 fold change is -0.052.
In the case of PDIK1L (UniProt Q8N165), the log2 fold change is 0.063.
With POLR2C (UniProt P19387), the log2 fold change was -0.049.
Turning to POLB (UniProt P06746), the log2 fold change is 0.138.
Still for that read-out and setting: under PPP2R5A (UniProt Q15172) stands 0.042; under POMK (UniProt Q9H5K3), 0.021; under PRKAG1 isoform 3 (UniProt P54619), 0.01.
The same measure, in the same setting: under PTGFRN (UniProt Q9P2B2) stands 0; under PGK2 (UniProt P07205), -0.041.
Still for that read-out and setting: in the case of PIGH (UniProt Q14442) it was -0.274 (active); in that of PTP4A2 (UniProt Q12974), 0.057.
In the case of PLIN2 (UniProt Q99541), the log2 fold change was 0.015.
On the same count and under the same terms, under PCNX1 (UniProt Q96RV3) stands -0.041; under PNPLA4 (UniProt P41247), 0.007.
As to POGZ (UniProt Q7Z3K3), the log2 fold change is -0.071.
Regarding PRMT3 (UniProt O60678), the log2 fold change was -0.017.
As for PEX16 isoform 2 (UniProt Q9Y5Y5), the log2 fold change is 0.021.
On to PIK3CD (UniProt O00329), for which the log2 fold change was 0.003.
Regarding PPP1R12C (UniProt Q9BZL4), the log2 fold change was 0.014.
Still for that read-out and setting: under POLR2M (UniProt Q6EEV4) stands -0.131; under PSMB4 (UniProt P28070), -0.002; under PDPK1 (UniProt O15530), 0.023.
On the same count and under the same terms, under PHKA1 (UniProt P46020) stands -0.256; under POLR2E (UniProt P19388), -0.009; under PRMT8 (UniProt Q9NR22), -0.09.
For the target PRKAR2A (UniProt P13861), the log2 fold change is -0.029.
Same read-out and setting: in the case of PATL1 (UniProt Q86TB9) it was -0.001; in that of PARP1 (UniProt P09874), 0.037.
Same read-out and setting: under PHLDB1 isoform 2 (UniProt Q86UU1) stands -0.023.
The same measure, in the same setting: in the case of QRICH1 (UniProt Q2TAL8) it was 0.156; in that of PEA15 isoform 2 (UniProt Q15121), -0.009.
